Data as given in PubChem BioAssay (NCI).
About 83,000 compounds went through this panel and 20% of them were active in at least one assay; those are over-represented in the sample as a whole.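 Cells were grown in 96-well plates and exposed to the test compound at a single concentration for 48 hours; results are reported as percent growth, with values below 10 considered active.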 A number with no mark means an inactive call. Activity calls are given as the source filed them.

Experiments:
Assay in all cases: NCI-60 one-dose screen, 48 h (100 = growth as untreated, 0 = no growth, -100 = all killed)
NCI-H23 lung = conditions: 10 µM unless noted
NCI-H226 lung = conditions: 10 µM unless noted
NCI-H322M lung = conditions: 10 µM unless noted
NCI-H460 lung = conditions: 10 µM unless noted
HOP-92 NSCLC = conditions: 10 µM
NCI-H522 lung = conditions: 10 µM
A549/ATCC NSCLC = conditions: 10 µM unless noted
786-0 renal = conditions: 10 µM unless noted
COLO 205 colon = conditions: 10 µM unless noted
DU-145 prostate = conditions: 10 µM unless noted
K-562 leukemia = conditions: 10 µM unless noted
MALME-3M melanoma = conditions: 10 µM unless noted
MDA-MB-231 breast = conditions: 10 µM unless noted
RXF 393 renal = conditions: 10 µM unless noted
SF-268 CNS = conditions: 10 µM unless noted
SF-295 CNS = conditions: 10 µM unless noted
SF-539 CNS = conditions: 10 µM unless noted
UACC-257 melanoma = conditions: 10 µM unless noted
M14 melanoma = conditions: 10 µM unless noted

Structure (SMILES)	growth (NCI-H23 lung)	growth (NCI-H226 lung)	growth (NCI-H322M lung)	growth (NCI-H460 lung)	growth (HOP-92 NSCLC)	growth (NCI-H522 lung)	growth (A549/ATCC NSCLC)	growth (786-0 renal)	growth (COLO 205 colon)	growth (DU-145 prostate)	growth (K-562 leukemia)	growth (MALME-3M melanoma)	growth (MDA-MB-231 breast)	growth (RXF 393 renal)	growth (SF-268 CNS)	growth (SF-295 CNS)	growth (SF-539 CNS)	growth (UACC-257 melanoma)	growth (M14 melanoma)
C#CCCCCCCC[C@@H]1OC(=O)[C@H]([C@@H](C)CC)NC(=O)[C@@H]([C@@H](C)CC)NC(=O)CC(=O)[C@@H]1C	99.2%	86.1%	96.9%	102%	77.3%	90.7%	107%	109%	119%	106%	92.5%	94.7%	85.7%	101%	94.8%	98.6%	96.2%	121%	93.3%
Cc1ccc(S(=O)(=O)N/N=C2\CC3CCC2C3)cc1 (stereo not drawn)	117%	96.8%	99.3%	107%	87.2%	96.7%	105%	100%	113%	114%	103%	102%	111%	112%	113%	86.6%	97.6%	114%	104%
COc1ccc(-c2cc(C#N)c(NNC(C)=O)[nH]2)cc1	91.4%	104%	117%	128%	178%	107%	115%	95.3%	129%	123%	47.5%	106%	106%	118%	122%	101%	112%	108%	–
CCCC(CCC)Oc1ccc(CCCC2=C(O)c3ccccc3C(=O)C2=O)cc1	26.9%	32.6%	-1.08% (active)	9.9% (active)	28.1%	30.2%	32.1%	42.2%	43.9%	33.4%	23%	57%	54.6%	58.7%	45.3%	28.2%	23.1%	40.5%	–
Cc1ccc(S(=O)(=O)NC(CCC(=O)Nc2ccccc2)C(=O)Nc2ccccc2)cc1 (stereo not drawn)	-24.8% (active)	6.72% (active)	-17% (active)	-4.49% (active)	-45.2% (active)	-71.8% (active)	-19% (active)	-15.6% (active)	-22.6% (active)	5.02% (active)	3.93% (active)	-36.5% (active)	-30.1% (active)	-24.6% (active)	8.46% (active)	-3.31% (active)	-75.6% (active)	-18.4% (active)	3.93% (active)
Nc1cc2c(cc1Br)[nH]c(=O)c1ccccc12	54.4%	54.8%	83.8%	38.4%	35%	43%	29.3%	58.6%	68.1%	27.8%	40.7%	26.3%	32%	22%	51.3%	74.8%	110%	45.8%	22%
Oc1ccccc1/C=N/N=C\c1ccccc1Cl	88.3%	76.8%	97.6%	99%	77.5%	92.3%	101%	100%	109%	99.5%	77.1%	103%	72.6%	97.3%	91.9%	98.7%	105%	104%	91%
C/C(=N\Nc1ccc(Cl)cn1)c1ccc2ccccc2n1	21%	-5.19% (active)	16.4%	3.21% (active)	34.4%	11.9%	4.29% (active)	12.9%	9.81% (active)	19.9%	5.97% (active)	10.6%	31.5%	30.5%	10.3%	2.94% (active)	3.44% (active)	-19.9% (active)	0.159% (active)
CC(=O)Nc1ccc(C(=O)/C=C/c2ccc(N(C)C)cc2)cc1	93.9%	96.9%	106%	97.6%	101%	76.6%	93.9%	96.7%	106%	98.2%	98.2%	88.9%	104%	99.1%	93.7%	99%	106%	95.5%	99.4%
CCC(C)C1NC(=O)C(CC(C)C)NC(=O)C(C)NC(=O)C(C(C)C)NC(=O)C(CCCCN)NC(=O)C(CC(C)C)NC(=O)C(C(C)C)NC(=O)[C@H](C)NC(=O)C(C(C)CC)NC(=O)C(CCCN=C(N)N)NC(=O)C(CCCCN)NC(=O)C(CCCN=C(N)N)NC(=O)C(CCCCN)NC(=O)C([C@H](C)CC)NC(=O)C(CCCCN)NC1=O (stereo partly drawn)	8.22% (active)	44.9%	64.9%	4.91% (active)	-21.8% (active)	-5.53% (active)	22.3%	10.5%	-73% (active)	23.8%	8.83% (active)	15.2%	-0.693% (active)	33%	20.3%	21.4%	67.2%	1.31% (active)	17.7%
Oc1ccccc1\C=N/N=C/C=C/c1ccccc1	92.7%	103%	98.6%	99%	103%	87.4%	105%	111%	108%	105%	82.9%	102%	67.1%	117%	88.9%	98.4%	104%	107%	95.8%
CCOC(=O)NC1=NCC(C)(C)S1	102%	97.2%	101%	101%	111%	87.3%	100%	104%	117%	107%	88.4%	103%	101%	111%	97.8%	98.7%	110%	103%	103%
CCOC(=O)c1ccc2n1CCCc1cnc(NC(C)=O)nc1-2	112%	82.4%	110%	112%	82.2%	97%	109%	99.4%	122%	111%	102%	110%	106%	96.6%	96.2%	100%	95.1%	115%	99.9%
COC(=O)c1ccc2[nH]c(O)c(C(=Nc3ccc(N(C)C(=O)CN4CCN(C)CC4)cc3)c3ccc([N+](=O)[O-])cc3)c2c1	57.3%	55.8%	41.9%	48.5%	63.6%	34.3%	72.8%	33.1%	43.8%	47.3%	1.99% (active)	-1.29% (active)	70.2%	33.9%	45.3%	55.2%	38.9%	85.4%	32.1%
CC(C)(C)c1ccc([I+]c2ccc(C(C)(C)C)cc2)cc1	-13.7% (active)	23.8%	55.8%	4.98% (active)	-9.02% (active)	7.79% (active)	39.9%	16.8%	-42.1% (active)	-89.1% (active)	1.42% (active)	-61.2% (active)	-30.3% (active)	0.632% (active)	1.36% (active)	23.7%	21.2%	1.08% (active)	2.73% (active)
